Assay outcomes (PubChem BioAssay)
aSyn UTR inh = MLPCN primary screen, SNCA 5' untranslated region; alpha-synuclein 5'UTR reporter, inhibitor activity; inhibition, % (tested at 7.5 µM); actives 0.82% (n = 300,000); AID 1813, 2009; in the data active means inhibition above about 60%; inconclusive means no clear call, values can overlap the other calls;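 further: H4 neuroglioblastoma cells stably carrying SNCA 5'UTR luciferase fusion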
Beta apoptosis = inhibitors of cytokine-induced beta cell apoptosis, primary screen, luminescence | INS-1E cytokine-induced death, ATP luminescence, 48 h; percent of positive-control rescue, neutral wells zero | protection from apoptosis, % (no concentration beside the values) | actives 0.8% (n = 300,000);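 active means Every replicate reaches about 75%, or at least half do and their mean reaches it too, limit read from the data; inconclusive means At least half of replicates reach the limit but their mean does not; inactive means Under half of replicates reach the limit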;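 further: higher means more ATP so stronger rescue from cytokine killing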
Mdm2 MdmX PPI = inhibitors of human Mdm2-MdmX association, primary screen, cell-based, luminescence, split luciferase, SaOS-2, uHTS; AID 485346, 2010; inhibition, % at 8 µM; actives 3% (n = 330,000); SaOS-2 split-luciferase Mdm2/MdmX complementation;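 active means inhibition of at least 50% at 8 µM in the primary screen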
CSC inhib = cancer stem cell viability inhibitors, primary screen, luminescence | cancer stem cell-like cells viability | inhibition, % at 7.5 µM | actives 1.1% (n = 300,000); in the data active means inhibition above about 75%; inconclusive means no clear call, values can overlap the other calls; tested in HMLE shEcad cells
Bfl-1 A1 inh = caspase 3/7 activation in MEF A1-2A-BIM cells, primary screen, A1 inhibitor project, cell-based, luminescence, HTS; Caspase-Glo 3/7 luminescence, 3 h; percent of clofoctol response, vehicle zero; caspase activation, % (no concentration beside the values); actives 0.066% (n = 330,000); AID 2462, 2010;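 active means over half of replicate activation scores above 10%, or exactly half above 10 with the replicate mean above 10; inconclusive means replicate mean below 10 yet half the replicates above 10; inactive means over half of replicates below 10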
Mdm2-MdmX conf = Mdm2-MdmX complex disruptors, retested hits, confirmation, luminescence, single concentration | shares compounds with Mdm2 MdmX PPI | actives 55% (n = 10,000) | AID 489028, 2010 | Mdm2-MdmX binding, luminescent assay | inhibition, % at 8 µM; in the data active means inhibition above about 40%
Full FLuc ctr = full-length luciferase signal inhibition, confirmation, counter-screen for Mdm2/MdmX interaction inhibitor project, cell-based, single concentration, SaOS-2; shares compounds with Mdm2 MdmX PPI; SaOS-2 full-length luciferase counterscreen, luminescence; inhibition, % at 8 µM; actives 77% (n = 6,200); AID 504607, 2011;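 active means mean inhibition at 8 µM reaching about 37%, which flags the compound as non-specific, limit read from the data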;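 further: p53-null SaOS-2 cells with luciferase driven by a doxycycline-inducible promoter; compound on cells about two nights before reading with doxycycline added after day one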
A number is an active result; n = inactive; u = inconclusive; x = not tested or not shown. An excerpt weighted towards active compounds, which were near 4.1% of everything screened.

SMILES | aSyn UTR inh | Beta apoptosis | Mdm2 MdmX PPI | CSC inhib | Bfl-1 A1 inh | Mdm2-MdmX conf | Full FLuc ctr
O=C(NC1CC1)C1CCN(S(=O)(=O)c2ccc(Cl)c([N+](=O)[O-])c2)CC1 | x | n | 96.9 | n | n | 74.6 | 58.4
O=C(N/N=C/c1cn(-c2ccccc2)nc1-c1ccccc1)c1ccco1 | n | n | n | n | n | x | x
Cc1ccc2c(c1)[C@@H]1[C@H](CO2)[C@H](c2ccccc2)[C@]2(C)C(=O)N[C@H](C)C(=O)N12 | x | n | n | n | n | x | x
O=C(Nc1nc2ccc(F)cc2s1)C1CCN(S(=O)(=O)c2cc([N+](=O)[O-])ccc2Cl)CC1 | n | 110.7 | 88.2 | n | n | 78.3 | n
CC(C)COCc1ccc(O)c2ncccc12 | 96 | 89 | 59 | n | n | 44 | 52
COc1ccc(O)c(/C=N/NC(=O)c2cccc(N3CCCC3=O)c2)c1 | n | 94 | 55 | x | n | 57 | 56
N#Cc1ccccc1NC(=O)COC(=O)CN1C(=O)C2CCCCC2C1=O (centres undefined) | x | n | n | n | n | x | x
Cc1nnc(NC(=O)CS(=O)(=O)Cc2ccccc2)s1 | n | x | n | x | x | x | x
Nc1ncnc(NC2CCS(=O)(=O)C2)c1[N+](=O)[O-] (centres undefined) | n | n | n | n | n | x | x
CCN1C(=O)[C@H]2[C@H]3CN=C(SCc4ccccc4)N3[C@@](C)(C(=O)OC)[C@H]2C1=O | x | x | n | x | x | x | x
COc1ccc(CCNC(=O)c2cc3c(=O)n4ccccc4nc3n(C3CCCCC3)c2=N)cc1OC | n | n | 58 | n | n | n | x
CCOC(=O)c1cnn2c(C(F)(F)F)cc(-c3ccccc3)nc12 | n | n | n | n | n | x | x
COc1ccc(CCNC(=O)[C@H](C)NC(=O)N2CCn3c2nc2ccccc23)cc1OC | n | n | n | n | n | x | x
C#CCOCCOCCOCCNc1nc(N2CCN(C(=O)CCCCCCCCCCNC(=O)Cn3cc(CCCCCN)nn3)CC2)nc(N2CCN(C(=O)CCCCCCCCCCNC(=O)[C@H](CO)n3cc(CCCCCN)nn3)CC2)n1 | x | n | n | n | n | x | x
O=C(/C=C/Sc1ccccc1)c1ccccc1 | n | n | 52 | n | n | n | x
Cc1ccc(-c2nnc(N3CCN(C(=O)c4cccs4)CC3)c3ccccc23)cc1 | n | n | 55 | n | n | n | x
COc1cc2c(cc1OC)C(C)N(C(=O)c1cc3c(C)cc(C)cc3[nH]1)CC2 (centres undefined) | n | n | 67 | n | n | 73 | 48
COc1ccc(N2CCN(C(c3ccc4ncccc4c3)c3nnnn3C(C)C)CC2)cc1 (centres undefined) | n | n | n | n | n | x | x
O=c1c2ccccc2sn1-c1ccc(F)cc1 | x | n | 51 | n | n | n | x
Cc1c(C(=O)Nc2cc(S(=O)(=O)N3CCOCC3)ccc2N2CCN(C)CC2)oc2ccccc12 | n | n | 56 | n | n | n | 65
CC(C(=O)Nc1ccc2c(c1)OCO2)N1CCC(N2CCCCC2)CC1 (centres undefined) | x | n | n | n | n | x | x
O=C(Nc1cccc(F)c1)C1CCCN(S(=O)(=O)c2ccc(-n3cnnn3)cc2)C1 (centres undefined) | n | n | n | n | n | x | x
COc1ccccc1N(CC(=O)N/N=C/c1c(O)ccc2ccccc12)S(C)(=O)=O | u | 87 | 77 | n | n | 77 | n
Cc1ccc2nsnc2c1S(=O)(=O)N(Cc1cc2cccc(C)c2[nH]c1=O)CC1CCCO1 (centres undefined) | n | n | 56.5 | n | n | 46.6 | 85.0
Cc1ccc(/C=C2/SC(=S)N(CCCC(=O)Nc3ccc(O)cc3)C2=O)cc1 | 86 | x | 92 | x | x | 94 | 54
SMILES | aSyn UTR inh | Beta apoptosis | Mdm2 MdmX PPI | CSC inhib | Bfl-1 A1 inh | Mdm2-MdmX conf | Full FLuc ctr
CCCn1c(=O)c(C(=O)NCc2ccccn2)c(O)c2ccccc21 | x | n | 63 | n | n | n | x
O=C(CCCN1C(=O)/C(=C/c2ccccc2Cl)SC1=S)Nc1cccnc1 | n | n | 87 | n | n | 73 | n
Cc1ncoc1C(=O)N1CCCC(C(=O)c2ccc(-c3ccccc3)cc2)C1 (centres undefined) | n | n | n | n | n | x | x
CC1(NC(=O)Nc2cc([N+](=O)[O-])ccc2O)CCS(=O)(=O)C1 (centres undefined) | x | n | n | n | n | x | x
COc1ccc(NC(=O)CN(C)C(=O)CSc2nc3ccccc3s2)cc1 | n | x | n | n | n | x | x
O=C(CCCN1C(=O)/C(=C/c2cccs2)SC1=S)Nc1ccccn1 | n | n | 56 | n | n | 60 | 98
